Data as given in PubChem BioAssay (NCATS).
Records with an inconclusive call do not appear. Active and inactive are the calls of the source. Unless noted, calls follow the shape of the dose curve; as a rule, active = well fitted curve in the direction sought with a large enough effect; inconclusive = small, poorly fitted or top-dose-only effect, or another doubt; inactive = no such curve, though single readings can be large; an effect the other way counts as inactive or inconclusive.

Key:
[1] = molecular target: Thioredoxin reductase 1, cytoplasmic (Rattus norvegicus) (UniProt O89049); assay: qHTS Assay for Substrates of Mammalian Selenoprotein Thioredoxin Reductase 1 (TrxR1) (AID 488772);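 also: series mostly up to about 57 µM; 0% is about no effect; a drop in NADPH fluorescence below the no-compound background marks a TrxR1 substrate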
Summary of the method: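 In this dual-purpose format, potential substrates are identified from the first fluorescence read after selenite addition, not from the 8-minute delta. Rat enzyme is preincubated with NADPH and then with compound at ~22 deg C.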

[2] = molecular target: Thioredoxin reductase 1, cytoplasmic (Rattus norvegicus) (UniProt O89049); assay: qHTS Assay for Inhibitors of Mammalian Selenoprotein Thioredoxin Reductase 1 (TrxR1) (AID 488773); details: Potency: inhibition; also: nearly all actives have a fitted effect of over 40% in size; also: potency is read from the fitted curve at half-maximal effect
Summary of the method: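 Inhibition is scored from the loss of NADPH fluorescence between first and last reads of an 8-min kinetic run. Selenite (400 uM) was the substrate, added after 15 min compound preincubation at room temperature.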

[3] = molecular target: Flap endonuclease 1 (Homo sapiens) (UniProt P39748); assay: qHTS Validation Assay for the Inhibitors of Human Flap endonuclease 1 (FEN1) (AID 488816); also: % is scaled to controls: 0 for no effect and ±100 for the full control effect
Summary of the method: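 Enzyme reagent 10 nM; cpds pinned; 15 min RT preinc.; substrate 50 nM final; reads t=0 and 15 min; no-enzyme buffer wells as neg. control; normalized data, 4-parameter Hill fit.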

[4] = molecular target: M-phase phosphoprotein 8 (Homo sapiens) (UniProt Q99549); assay: qHTS Validation Assay for Inhibitors for MPP8 Chromodomain Interactions with Methylated Histone Tails (AID 488949); also: nearly all actives have a fitted effect of over 55% in size; also: potency is read from the fitted curve at half-maximal effect
Summary of the method: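 AlphaScreen proximity signal from streptavidin donor and Ni-chelate acceptor beads (10 ug/mL each) reported binding of MPP8 to trimethyl-K9 H3(1-18) peptide, both at 50 nM. The complex formed 30 min before a 30 min compound exposure at room temperature, in PBS pH 7.4.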

[5] = molecular target: Chromobox protein homolog 1 (Homo sapiens) (UniProt P83916); assay: qHTS Validation Assay for Inhibitors of HP1-beta Chromodomain Interactions with Methylated Histone Tails (AID 488953); also: nearly all actives have a fitted effect of over 50% in size; also: potency is read from the fitted curve at half-maximal effect
Summary of the method: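 AlphaScreen proximity readout: streptavidin donor and Ni-chelate acceptor beads, 10 ug/mL final, 30 min dark, RT. Complex of 50 nM HP1-beta and 50 nM b-H3(1-18)K9me3 formed 30 min, then compound-treated 30 min; PBS pH 7.4/0.01% Tween-20.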

[6] = molecular target: Methanococcus maripaludis chaperonin (MmCpn) (UniProt Q6LX38); assay: High-Throughput Screening for Modulators of Cytosolic Chaperonin Activity: MmCpn Primary Screen (AID 488978);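 also: 50 nM MmCpn enzyme hydrolysing 30 µM ATP at 37 °C; 0% is about no effect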
Summary of the method: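 ATPase activity of 50 nM MmCpn was assayed with 30 uM ATP, 10 minutes at 37C, after a 5 min compound preincubation at room temperature. ADP production was read as HTRF emission at 590 and 665 nm.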

[7] = molecular target: D(1A) dopamine receptor (Homo sapiens) (UniProt P21728); assay: HTS Assay for Allosteric Agonists of the Human D1 Dopamine Receptor: Primary Screen for Potentiators (AID 488982); also: 0% is about no effect
Summary of the method: (§1)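 Tetracycline-induced HEK293 Trex D1 cells with forced coupling to calcium, loaded with no-wash calcium dye; kinetic fluorescence read 180 s after compound addition for agonism, then a further 180 s after an EC20 dopamine challenge for potentiation.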

[8] = molecular target: D(1A) dopamine receptor (Homo sapiens) (UniProt P21728); assay: HTS Assay for Allosteric Agonists of the Human D1 Dopamine Receptor: Primary Screen for Antagonists (AID 488983);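 also: calcium flux response to an EC80 dopamine challenge measured with no-wash dye; nearly all actives have a fitted effect of over 65% in size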; also: potency is read from the fitted curve at half-maximal effect
Summary of the method: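 Calcium flux readout, no-wash dye, inducible HEK293 T-REx D1 line (force-coupled). Compound added after 10 s baseline, 180 s kinetic read; then dopamine at EC80, further 180 s read.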

[9] = molecular target: ATPase family AAA domain-containing protein 5 (Homo sapiens) (UniProt Q96QE3); assay: Validation screen for small molecules that inhibit ELG1-dependent DNA repair in human embryonic kidney (HEK293T) cells expressing luciferase-tagged ELG1 (AID 493107); also: nearly all actives have a fitted effect of over 70% in size; also: potency is read from the fitted curve at half-maximal effect
Summary of the method: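 ELG1-luciferase HEK293T reporter; 5-fluorouridine + compound/DMSO, 16 hr, 37 °C, 5% CO2; ONE-Glo 30 min RT; luminescence read, qHTS format.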

[10] = Nrf2 qHTS screen for inhibitors: Validation (AID 493153; active = well fitted inhibition curve with a large enough effect in the main read-out, with a control signal flat, not every such curve was filed as active; also: potency is read from the fitted curve at half-maximal effect); details: Potency: luciferase luminescence; viability change: measured here: cytotoxicity max response
Summary of the method: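 Concentration-response test in A549 ARE_Fluc reporter cells (5% FBS OPTI-MEM), compound exposure 18-24 h at 37°C, 5% CO2. Cell viability measured first by CellTiter-Fluor fluorescence; ARE-driven luciferase luminescence then measured as Nrf2 activity.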

[11] = qHTS for Inhibitors of Cell Surface uPA Generation: Validation Assay (AID 493164);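 also: RAW 264.7 macrophage cells exposed to compound for 18 h; 0% is about no effect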
Summary of the method: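 Compounds are titrated over seven points (2.45 nM–38.3 uM final) onto pre-plated RAW 264.7 cells and incubated for 18 h. Retained intracellular ATP, measured with ATP-Lite, indicates blocked lethal factor entry.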

[12] = molecular target: Transient receptor potential cation channel subfamily V member 1 (Homo sapiens) (UniProt Q8NER1); assay: HTS Assay for Compounds that Act as Enhancers of the Vanilloid Receptor 1 (AID 488979); also: 0% is about no effect
Summary of the method: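 TRPV1 cells loaded with Fluo-8 calcium dye; compound added and Ca2+ signal (ex 480/em 520 nm) followed 3 min, then capsaicin at EC20 added and read 2 more min to detect enhancement.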

[13] = molecular target: Thyrotropin receptor (Homo sapiens) (UniProt P16473); assay: qHTS Assay for Antagonists of the Thyroid Stimulating Hormone Receptor (AID 488980); also: series mostly up to about 58 µM; 0% is about no effect
Summary of the method: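 Inhibition of cAMP raised by EC80 TSH (4 nM final) was read by HTRF, with lysate cAMP competing against cAMP-d2 for cryptate antibody after 30 min at room temperature. The cells were transfected HEK293 held in phosphodiesterase inhibitor RO 20-1724 at 70 uM.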

[14] = molecular target: D(1A) dopamine receptor (Homo sapiens) (UniProt P21728); assay: HTS Assay for Allosteric Agonists of the Human D1 Dopamine Receptor: Primary Screen for Agonists (AID 488981); also: 0% is about no effect
Summary of the method: as §1

[15] = Validation screen for small molecules that induce genotoxicity in human embryonic kidney (HEK293T) cells expressing luciferase-tagged ELG1 (AID 493106); also: 0% is about no effect
Summary of the method: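 qHTS format; 2,000 HEK293T ELG1-luc cells/well; 23 nL compound via pin tool; 16 hr, 37 °C/5% CO2; ONE-Glo, 30 min RT; luminescence read.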

[16] = molecular target: Thyrotropin-releasing hormone receptor (Homo sapiens) (UniProt P34981); assay: qHTS for Small Molecule Agonists and Allosteric Enhancers of Human TRH Receptor: Validation Screen for Agonists (AID 493127;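 active = calcium activation more than 3 SD above the typical response in the agonist read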;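 also: intracellular calcium rise by fluo-8 fluorescence before TRH EC20 addition; 0% is about no effect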); details: TRH receptor agonist cell assay; at 2 µM; stronger effect = higher value
Summary of the method: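 Read-out: intracellular calcium release measured kinetically by FDSS (fluo-8, ex 480/em 530 nm), 1 reading/s after a 10-cycle baseline. TRHR cells, 2000/well, cultured 18 h at 33.5C, dye-loaded at room temp. Compound-evoked positive calcium signal flags agonists.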

[17] = molecular target: Galactokinase (Homo sapiens) (UniProt P51570); assay: qHTS Validation Assay for Inhibitors of Human Galactokinase (GALK) (AID 493189); also: 0% is about no effect
Summary of the method: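 Inhibition was measured as remaining ATP, detected by luciferase luminescence after a 1 h room-temperature reaction. Final conditions: 5 nM GALK, 100 uM galactose, 35 uM ATP, pH 8.0 HEPES buffer.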

[18] = Quantitative high throughput screen for delayed death inhibitors of the malarial parasite plastid, 48 hour incubation (AID 488752); also: % is scaled to controls: 0 for no effect and ±100 for the full control effect; nearly all actives have a fitted effect of over 65% in size
Summary of the method: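 Luciferase-expressing P. falciparum in RBCs, 2% Hct, 0.1% parasitemia final; RPMI 1640 + 0.5% Albumax; 48 h, 37 C, 5% CO2; luminescence readout, signal drop = growth inhibition.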

[19] = molecular target: Tyrosyl-DNA phosphodiesterase 1 (Homo sapiens) (UniProt Q9NUW8); assay: Confirmation Assay for Inhibitors of Tyrosyl-DNA Phosphodiesterase (TDP1) (AID 489007); details: recombinant human TDP1 enzymatic activity, dose-response; also: potency is read from the fitted curve at half-maximal effect; nearly all actives have a fitted effect of over 40% in size
Summary of the method: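 AlphaScreen read-out: streptavidin donor and anti-FITC acceptor beads (10 ug/ml) bind intact substrate, so Tdp1 removal of tyrosine-FITC lowers signal. Enzyme 1 nM, substrate 15 nM, 5 min reaction at room temperature after 15 min compound preincubation.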

Chain of Thyrotropin-releasing hormone receptor (Homo sapiens) (P34981 whole entry, looked up): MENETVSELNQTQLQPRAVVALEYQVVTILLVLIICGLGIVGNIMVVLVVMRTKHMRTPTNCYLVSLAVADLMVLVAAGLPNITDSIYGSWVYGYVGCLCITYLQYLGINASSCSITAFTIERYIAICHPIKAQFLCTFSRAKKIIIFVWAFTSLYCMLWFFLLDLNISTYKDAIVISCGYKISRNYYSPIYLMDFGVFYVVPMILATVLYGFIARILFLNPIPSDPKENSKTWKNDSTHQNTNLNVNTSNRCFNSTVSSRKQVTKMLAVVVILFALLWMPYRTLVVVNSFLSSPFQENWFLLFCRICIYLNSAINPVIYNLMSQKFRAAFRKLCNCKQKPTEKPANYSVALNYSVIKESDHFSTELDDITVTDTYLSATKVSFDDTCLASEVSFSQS
Chain of Thioredoxin reductase 1, cytoplasmic (Rattus norvegicus) (O89049 whole entry, looked up): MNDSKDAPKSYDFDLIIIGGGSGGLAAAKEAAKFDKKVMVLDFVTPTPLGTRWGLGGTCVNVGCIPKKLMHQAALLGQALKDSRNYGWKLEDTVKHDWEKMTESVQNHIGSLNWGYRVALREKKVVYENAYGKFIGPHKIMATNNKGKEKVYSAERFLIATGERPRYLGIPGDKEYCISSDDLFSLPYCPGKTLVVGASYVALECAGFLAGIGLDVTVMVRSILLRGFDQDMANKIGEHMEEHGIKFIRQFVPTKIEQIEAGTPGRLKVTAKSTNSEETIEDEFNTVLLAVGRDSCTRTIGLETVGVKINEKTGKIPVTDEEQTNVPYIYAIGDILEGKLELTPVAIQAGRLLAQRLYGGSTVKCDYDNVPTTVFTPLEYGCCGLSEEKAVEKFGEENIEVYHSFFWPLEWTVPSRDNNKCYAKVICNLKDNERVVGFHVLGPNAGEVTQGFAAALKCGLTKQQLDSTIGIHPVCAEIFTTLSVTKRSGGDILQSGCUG
Chain of Methanococcus maripaludis chaperonin (MmCpn) (Q6LX38 1-543): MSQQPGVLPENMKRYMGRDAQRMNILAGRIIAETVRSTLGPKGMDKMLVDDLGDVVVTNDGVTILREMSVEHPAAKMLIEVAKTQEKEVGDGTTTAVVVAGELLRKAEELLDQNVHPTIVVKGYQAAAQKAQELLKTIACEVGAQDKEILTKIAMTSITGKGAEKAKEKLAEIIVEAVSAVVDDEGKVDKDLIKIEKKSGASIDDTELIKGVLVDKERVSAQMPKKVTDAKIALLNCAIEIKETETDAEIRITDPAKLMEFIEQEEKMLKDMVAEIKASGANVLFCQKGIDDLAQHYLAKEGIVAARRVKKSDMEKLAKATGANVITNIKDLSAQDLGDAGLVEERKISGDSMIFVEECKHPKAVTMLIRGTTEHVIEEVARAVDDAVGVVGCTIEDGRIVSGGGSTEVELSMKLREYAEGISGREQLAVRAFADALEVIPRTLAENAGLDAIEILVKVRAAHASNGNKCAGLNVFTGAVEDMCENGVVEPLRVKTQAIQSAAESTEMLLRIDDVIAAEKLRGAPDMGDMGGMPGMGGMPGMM
Chain of ATPase family AAA domain-containing protein 5 (Homo sapiens) (Q96QE3 whole entry, looked up, the tested form may be a part): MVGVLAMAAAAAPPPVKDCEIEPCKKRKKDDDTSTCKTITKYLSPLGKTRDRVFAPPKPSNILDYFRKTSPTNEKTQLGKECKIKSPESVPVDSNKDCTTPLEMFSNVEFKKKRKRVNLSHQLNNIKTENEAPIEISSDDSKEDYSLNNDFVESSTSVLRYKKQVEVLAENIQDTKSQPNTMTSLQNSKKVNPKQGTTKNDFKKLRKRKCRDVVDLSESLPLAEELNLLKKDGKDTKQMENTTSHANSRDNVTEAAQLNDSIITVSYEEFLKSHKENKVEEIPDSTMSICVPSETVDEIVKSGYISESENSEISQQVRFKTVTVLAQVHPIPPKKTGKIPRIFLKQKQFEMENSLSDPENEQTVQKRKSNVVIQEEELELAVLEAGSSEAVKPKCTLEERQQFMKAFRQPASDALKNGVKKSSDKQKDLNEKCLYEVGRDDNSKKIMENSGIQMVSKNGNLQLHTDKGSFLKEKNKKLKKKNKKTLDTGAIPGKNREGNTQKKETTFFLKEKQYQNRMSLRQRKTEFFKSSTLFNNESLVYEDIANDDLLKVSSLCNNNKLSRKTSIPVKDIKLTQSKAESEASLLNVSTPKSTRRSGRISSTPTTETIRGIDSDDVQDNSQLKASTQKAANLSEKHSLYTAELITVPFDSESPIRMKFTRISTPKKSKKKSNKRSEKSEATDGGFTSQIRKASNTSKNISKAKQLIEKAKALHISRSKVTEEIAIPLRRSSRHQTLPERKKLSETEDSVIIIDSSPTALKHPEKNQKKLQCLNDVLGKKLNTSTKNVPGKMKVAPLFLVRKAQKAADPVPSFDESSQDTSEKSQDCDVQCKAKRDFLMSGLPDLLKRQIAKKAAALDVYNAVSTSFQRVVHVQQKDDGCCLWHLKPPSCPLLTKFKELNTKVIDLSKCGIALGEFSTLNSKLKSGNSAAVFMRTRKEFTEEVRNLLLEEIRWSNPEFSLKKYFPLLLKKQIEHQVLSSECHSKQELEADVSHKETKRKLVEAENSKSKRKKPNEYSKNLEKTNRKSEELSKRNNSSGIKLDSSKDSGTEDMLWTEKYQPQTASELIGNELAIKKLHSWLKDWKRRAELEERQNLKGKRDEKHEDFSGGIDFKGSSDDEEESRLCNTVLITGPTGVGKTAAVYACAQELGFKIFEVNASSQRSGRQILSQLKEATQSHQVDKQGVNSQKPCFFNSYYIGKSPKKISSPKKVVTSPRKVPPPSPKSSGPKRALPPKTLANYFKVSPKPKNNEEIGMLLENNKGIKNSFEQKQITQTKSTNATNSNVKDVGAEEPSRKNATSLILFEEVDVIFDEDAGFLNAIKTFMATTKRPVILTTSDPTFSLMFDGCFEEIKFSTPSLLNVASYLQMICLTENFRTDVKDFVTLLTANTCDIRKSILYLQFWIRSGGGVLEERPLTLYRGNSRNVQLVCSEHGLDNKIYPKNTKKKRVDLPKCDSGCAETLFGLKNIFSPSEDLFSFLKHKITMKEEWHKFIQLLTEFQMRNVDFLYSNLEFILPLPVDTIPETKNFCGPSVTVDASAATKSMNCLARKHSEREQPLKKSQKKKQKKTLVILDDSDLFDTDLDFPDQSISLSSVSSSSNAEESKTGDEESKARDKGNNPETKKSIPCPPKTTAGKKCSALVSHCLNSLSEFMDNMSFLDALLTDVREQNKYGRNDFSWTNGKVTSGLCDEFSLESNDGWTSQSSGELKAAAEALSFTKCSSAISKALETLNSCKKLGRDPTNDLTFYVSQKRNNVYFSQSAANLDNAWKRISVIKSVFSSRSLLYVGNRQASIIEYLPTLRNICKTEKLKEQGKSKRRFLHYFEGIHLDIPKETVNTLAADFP
Chain of Flap endonuclease 1 (Homo sapiens) (P39748 whole entry, looked up): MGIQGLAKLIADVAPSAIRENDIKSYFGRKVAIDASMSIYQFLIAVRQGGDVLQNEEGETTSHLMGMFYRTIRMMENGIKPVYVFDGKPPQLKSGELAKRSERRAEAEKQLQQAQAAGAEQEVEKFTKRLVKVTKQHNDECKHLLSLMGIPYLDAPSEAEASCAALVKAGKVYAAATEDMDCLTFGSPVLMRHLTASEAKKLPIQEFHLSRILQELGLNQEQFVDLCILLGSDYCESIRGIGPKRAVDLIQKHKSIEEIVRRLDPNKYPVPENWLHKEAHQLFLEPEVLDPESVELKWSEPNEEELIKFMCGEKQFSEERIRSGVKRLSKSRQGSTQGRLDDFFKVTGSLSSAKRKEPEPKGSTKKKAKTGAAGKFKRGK
Chain of Galactokinase (Homo sapiens) (P51570 whole entry, looked up): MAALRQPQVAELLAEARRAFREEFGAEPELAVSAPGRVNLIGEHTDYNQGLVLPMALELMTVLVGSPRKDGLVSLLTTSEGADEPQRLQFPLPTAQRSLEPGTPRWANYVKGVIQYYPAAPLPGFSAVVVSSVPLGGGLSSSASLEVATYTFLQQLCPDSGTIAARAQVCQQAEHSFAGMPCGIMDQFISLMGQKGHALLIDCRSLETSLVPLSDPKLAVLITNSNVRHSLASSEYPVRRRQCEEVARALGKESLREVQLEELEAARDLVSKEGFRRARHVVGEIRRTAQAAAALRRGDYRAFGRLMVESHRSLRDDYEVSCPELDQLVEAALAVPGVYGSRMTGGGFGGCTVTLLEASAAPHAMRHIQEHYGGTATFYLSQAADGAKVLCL
Chain of Transient receptor potential cation channel subfamily V member 1 (Homo sapiens) (Q8NER1 whole entry, looked up): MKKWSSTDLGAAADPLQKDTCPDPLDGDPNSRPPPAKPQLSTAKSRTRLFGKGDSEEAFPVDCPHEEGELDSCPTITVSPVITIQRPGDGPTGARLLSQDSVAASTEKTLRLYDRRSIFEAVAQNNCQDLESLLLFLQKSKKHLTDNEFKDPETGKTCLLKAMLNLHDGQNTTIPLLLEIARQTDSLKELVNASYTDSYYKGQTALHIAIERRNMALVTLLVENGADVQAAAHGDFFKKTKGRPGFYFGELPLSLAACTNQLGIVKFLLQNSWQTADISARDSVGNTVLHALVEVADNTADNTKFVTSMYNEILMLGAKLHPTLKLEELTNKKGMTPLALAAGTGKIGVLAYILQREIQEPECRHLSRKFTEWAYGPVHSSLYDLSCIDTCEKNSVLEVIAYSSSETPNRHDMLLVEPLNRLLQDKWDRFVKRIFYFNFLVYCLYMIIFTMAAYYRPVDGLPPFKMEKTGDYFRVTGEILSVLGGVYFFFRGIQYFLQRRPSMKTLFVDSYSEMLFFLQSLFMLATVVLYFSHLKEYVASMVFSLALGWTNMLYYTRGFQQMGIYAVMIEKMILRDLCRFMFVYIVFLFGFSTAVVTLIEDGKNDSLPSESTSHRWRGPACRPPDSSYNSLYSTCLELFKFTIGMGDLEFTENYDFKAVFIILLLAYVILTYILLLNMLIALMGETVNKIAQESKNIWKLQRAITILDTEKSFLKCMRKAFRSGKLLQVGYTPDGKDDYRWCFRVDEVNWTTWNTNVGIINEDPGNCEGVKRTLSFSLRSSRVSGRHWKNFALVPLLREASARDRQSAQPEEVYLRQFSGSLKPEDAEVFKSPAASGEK

OC[C@H]1O[C@@H](n2cnc3c(NC4CCCC4)ncnc32)[C@H](O)[C@@H]1O
inactive: Potency [1] | Potency [2] | Potency [3] | Potency [4] | Potency [5] | outcome [6] | Potency [7] | Potency [8] | Potency [9] | Potency [10] | outcome [11]
-2.89%: viability change [10]

O=C(O)c1cc(=O)c2ccccc2[nH]1
active: Potency [5] 0.0474 µM
-7.12%: viability change [10]
inactive: Potency [1] | Potency [2] | Potency [3] | Potency [4] | outcome [6] | outcome [12] | outcome [13] | Potency [14] | Potency [8] | Potency [15] | Potency [9] | activation [16] 0.125% | Potency [10] | outcome [11] | Potency [17]

Nc1nc(Cl)nc2c1ncn2[C@@H]1O[C@H](CO)[C@@H](O)[C@H]1O
inactive: Potency [1] | Potency [2] | Potency [3] | Potency [4] | Potency [5] | Potency [14] | Potency [7] | Potency [8] | Potency [15] | Potency [9] | Potency [10] | outcome [11]
-2.02%: viability change [10]

CC(=O)/C=C1\C(=O)N(C)c2ccccc21
-4.33%: viability change [10]
active: Potency [2] 29.9 µM | Potency [5] 0.0532 µM | Potency [8] 10 µM
inactive: Potency [1] | Potency [3] | Potency [4] | Potency [14] | Potency [7] | Potency [15] | Potency [9] | Potency [10] | outcome [11]

CN1CC(=O)N/C1=N/C(=O)Nc1cccc(Cl)c1
inactive: Potency [1] | Potency [2] | Potency [3] | Potency [4] | Potency [5] | Potency [14] | Potency [7] | Potency [8] | Potency [15] | Potency [10] | outcome [11]
-1.94%: viability change [10]

Cc1cc2c(cc1Cl)N(C(=O)Nc1ccc(Oc3cccnc3C)nc1)CC2
active: Potency [5] 44.7 µM | Potency [8] 14.1 µM | Potency [10] 7.31 µM
-19.7%: viability change [10]
inactive: Potency [1] | Potency [2] | Potency [3] | Potency [4] | outcome [6] | Potency [14] | Potency [7] | Potency [15]

CO/N=C(\C(=O)N[C@@H]1C(=O)N2C(C(=O)O)=C(COC(C)=O)CS[C@H]12)c1csc(N)n1 (stereo in doubt)
active: Potency [4] 56.2 µM | Potency [19] 7.94 µM
inactive: Potency [18] | outcome [12] | outcome [13] | activation [16] 0.688% | Potency [17]

Cc1cc(NC2CCCCC2)nc(-n2nc(C)cc2C)n1
active: Potency [9] 14.6 µM
inactive: Potency [1] | Potency [2] | Potency [3] | Potency [4] | Potency [5] | Potency [14] | Potency [7] | Potency [8] | Potency [15] | Potency [10] | outcome [11]
-6.43%: viability change [10]

CCc1c(C(=O)NCCc2ccc(N3CCCCC3)cc2)[nH]c2ccc(Cl)cc12
inactive: Potency [1] | Potency [2] | Potency [3] | Potency [4] | outcome [6] | Potency [14] | Potency [7] | Potency [8] | Potency [15] | Potency [9] | Potency [10] | outcome [11]
active: Potency [5] 20 µM
-7.76%: viability change [10]

Nc1ncnc2c1c(I)cn2[C@@H]1C[C@H](N)[C@@H](O)[C@H]1O
inactive: Potency [1] | Potency [2] | Potency [3] | Potency [4] | Potency [5] | Potency [7] | Potency [8] | Potency [15] | outcome [11]
active: Potency [9] 5.17 µM

CN[C@H](CC(C)C)C(=O)N[C@H]1C(=O)N[C@@H](CC(N)=O)C(=O)N[C@H]2C(=O)N[C@H]3C(=O)N[C@H](C(=O)N[C@H](C(=O)O)c4cc(O)cc(O)c4-c4cc3ccc4O)[C@H](O)c3ccc(c(Cl)c3)Oc3cc2cc(c3O[C@@H]2O[C@H](CO)[C@@H](O)[C@H](O)[C@H]2O[C@H]2C[C@](C)(N)[C@H](O)[C@H](C)O2)Oc2ccc(cc2Cl)[C@H]1O
inactive: Potency [18] | Potency [4] | outcome [12] | outcome [13] | Potency [17]

Nc1ccn([C@@H]2O[C@H](CO)[C@@H](O)[C@@H]2O)c(=O)n1
inactive: Potency [18] | Potency [4] | outcome [12] | activation [16] -0.125%

C#C[C@]1(O)CC[C@H]2[C@@H]3CCC4=Cc5oncc5CC4(C)[C@H]3CCC21C (stereo partly drawn)
inactive: Potency [1] | Potency [2] | Potency [3] | Potency [4] | Potency [5] | outcome [6] | Potency [15] | outcome [11]

CC(C)(C)NCC(O)COc1nsnc1N1CCOCC1 (stereo not drawn)
inactive: Potency [18] | Potency [4] | outcome [12] | Potency [17]

CNc1ncnc2c1ncn2[C@@H]1O[C@H](CO)[C@@H](O)[C@H]1O
inactive: Potency [1] | Potency [2] | Potency [3] | Potency [4] | Potency [5] | outcome [6] | Potency [14] | Potency [7] | Potency [8] | Potency [9] | Potency [10] | outcome [11]
-0.614%: viability change [10]

CCN(CC)c1ncnc2c1ncn2[C@@H]1O[C@H](COP(=O)(O)OP(=O)(O)C(Br)(Br)P(=O)(O)O)[C@@H](O)[C@H]1O
-6.83%: viability change [10]
inactive: Potency [1] | Potency [2] | Potency [3] | Potency [5] | outcome [6] | Potency [7] | Potency [8] | Potency [15] | Potency [10] | outcome [11]
